HSF1 activator = increases HSF-1 driven luciferase reporter signal; NIH3T3-HGL HSF-1 luciferase reporter, MG132, 8 h; 100% = twice DMSO control signal; activation, % at 9 µM; AID 504408; 300,000 compounds, 1.7% hits;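 active = mean replicate activation of at least 50% with a set share of replicates each reaching 50%; inconclusive = only one of those two conditions met; inactive = mean below 50% and too few replicates reaching it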
TNF death inh = inhibitors of TNF-alpha induced necroptosis in Jurkat FADD-/- cells | Jurkat FADD-/- TNF necroptosis rescue, ATP luminescence, 24 h; 0 = TNF only, 100 = no-TNF cells | activation (protection from cell death), % at 10 µM | AID 463075 | 220,000 compounds, 0.068% hits;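 active = activation, meaning protection from cell death, of at least 50% relative to plate controls; inactive = activation below 50%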;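 note: necroptosis triggered by 40 ng/mL TNF-alpha added together with compound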
Hsp70 act = Hsp70 transcriptional activation, primary screen; 200,000 compounds, 0.04% hits; HeLa Hsp70 promoter luciferase reporter, luminescence; scaled: vehicle 0, proteasome-inhibitor control 100%; activation, % at 10 µM;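 active = activation above the mean across all tested compounds plus 3 SD, cutoff set per campaign, cut at about 5.5% in these data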
L929 necroptosis = L929 zVAD cell death inhibition; viability rescue, % at 10 µM; L929 zVAD necroptosis rescue, ATP luminescence, 24 h; with zVAD 60 µM; 220,000 compounds, 0.38% hits;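 active = activation, scaled between plate controls, above about 75%, limit read from the data; inactive = activation under that limit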
A number is an active result. Rows were chosen to be rich in hits. Some 1.9% of all compounds tested hit in one or more screens of this group.

Screening CCn1c(=O)c2sccc2n(Cc2ccccc2)c1=O returned HSF1 activator inactive.
Screening N#Cc1c(-c2cccs2)nc(SCc2ccc(Cl)cc2)[nH]c1=O returned HSF1 activator inactive, TNF death inh inactive, Hsp70 act inactive and L929 necroptosis inactive.
CCCn1c(/C=C/c2ccccc2)nc2ccccc21 was read as TNF death inh inactive, Hsp70 act inactive and L929 necroptosis inactive.
`COc1ccc2c(c1)CC/C2=N\OC(=O)c1cccc(C)c1` gave HSF1 activator 65, TNF death inh inactive, Hsp70 act inactive and L929 necroptosis inactive.
COc1cc(C(=O)Sc2ccc(Cl)cc2)cc(OC)c1OC was read as HSF1 activator 78.7, TNF death inh inactive, Hsp70 act inactive and L929 necroptosis inactive.
For Cc1ccnc(Cc2ccccc2)n1 the results were HSF1 activator inactive.
For Cc1c(C(=O)OCC(=O)NCc2ccc3c(c2)OCO3)cccc1[N+](=O)[O-] the results were HSF1 activator 60, TNF death inh inactive, Hsp70 act inactive and L929 necroptosis inactive.
Screening COc1ccc(OC)c(NC(=O)Nc2ccc3[nH]ccc3c2)c1 returned HSF1 activator inactive.
For CCOC(=O)c1sc(-c2ccccc2)nc1C the results were HSF1 activator inactive, TNF death inh inactive, Hsp70 act inactive and L929 necroptosis inactive.
`CC(C)(C)C1CCc2sc(C(=O)NNC(=O)CCl)cc2C1` (centres undefined) gave HSF1 activator inactive, TNF death inh inactive, Hsp70 act inactive and L929 necroptosis inactive.
Screening COc1ccc(N2C(C)=CS/C2=C(/C#N)c2nnc(N3CCOCC3)n2-c2ccccc2)cc1 returned HSF1 activator inactive, TNF death inh inactive, Hsp70 act inactive and L929 necroptosis inactive.
For C[C@H](NC(=O)[C@@H]1CSC2c3ccccc3C(=O)N21)C(=O)NCCc1ccc(F)cc1 (some centres undefined) the results were HSF1 activator inactive.
COCCn1c(SCc2nc3ccccc3s2)nc2ccccc21 was read as HSF1 activator 76.7, TNF death inh inactive, Hsp70 act inactive and L929 necroptosis inactive.
Screening Cc1ccc(C2=Nc3ccccc3N=C(C(Cl)Cl)C2)cc1 returned HSF1 activator 93, TNF death inh inactive, Hsp70 act inactive and L929 necroptosis inactive.
COc1ccc(-c2cn[nH]c2-c2ccc(OCc3ccc([N+](=O)[O-])cc3)cc2O)cc1OC was read as HSF1 activator 57, TNF death inh inactive and L929 necroptosis inactive.
Screening CCOc1ccccc1N(C)C(=O)Cn1ncc2c([nH]c3ccc(C)cc32)c1=O returned HSF1 activator inactive.
`Cc1ccc(NC(=O)NC(=O)CSc2nnc(-c3ccc(Cl)cc3Cl)n2N)c(C)c1` gave HSF1 activator inactive, TNF death inh inactive, Hsp70 act inactive and L929 necroptosis inactive.
Screening COc1ccc(C2Nc3ccccc3C(=O)N2c2ccc(C)cc2)cc1Cn1nc(C)c([N+](=O)[O-])c1C (centres undefined) returned HSF1 activator inactive, TNF death inh inactive, Hsp70 act inactive and L929 necroptosis inactive.
`CCOC(=O)c1c(CN2CCC(C)CC2)n(C)c2cc(Br)c(OC)cc12` gave HSF1 activator 94, TNF death inh inactive and L929 necroptosis inactive.
Screening N#C/C(=C\c1cn(Cc2ccccc2)c2ccccc12)C(=O)NCc1ccco1 returned HSF1 activator 75.0, TNF death inh inactive, Hsp70 act inactive and L929 necroptosis inactive.
`CCOc1cc(/C=N/NC(=O)Cn2nc([N+](=O)[O-])cc2C)cc(Br)c1OCc1ccccc1C` gave HSF1 activator 71, TNF death inh inactive, Hsp70 act inactive and L929 necroptosis inactive.
`CCCC(C(=O)NCCC(C)C)N(Cc1ccccc1)C(=O)c1snc(C(N)=O)c1N` (centres undefined) gave HSF1 activator inactive.
For COc1ccc(NC(=O)c2ccc3ccccc3c2)cc1 the results were HSF1 activator 62.4.
Screening CCCN(CCC)C(=O)c1cc(S(=O)(=O)N2CCCCC2)c[nH]1 returned HSF1 activator inactive.
CCCC(=O)Nc1nc2ccc(OC)cc2s1 was read as HSF1 activator inactive, TNF death inh inactive, Hsp70 act inactive and L929 necroptosis inactive.
For Cn1c(N)c(C(=O)COC(=O)CC(NC(=O)c2ccccc2Cl)c2ccccc2)c(=O)n(C)c1=O (centres undefined) the results were HSF1 activator inactive, TNF death inh inactive, Hsp70 act inactive and L929 necroptosis inactive.
Screening CCn1c(/C=C\c2ccccc2C)nc2ccccc2c1=O returned HSF1 activator inactive, TNF death inh inactive, Hsp70 act inactive and L929 necroptosis inactive.
For CN(C)CCCNCCNC(=O)/C=N\O the results were HSF1 activator inactive, TNF death inh inactive, Hsp70 act inactive and L929 necroptosis inactive.
Screening CC(=O)c1cccc(N(CC(=O)Nc2ccc(F)cc2F)S(C)(=O)=O)c1 returned HSF1 activator 55.3, TNF death inh inactive, Hsp70 act inactive and L929 necroptosis inactive.
Cc1ccc(N(C(=O)c2csnn2)C(C(=O)NC2CCCCC2)c2cccnc2)cc1 (centres undefined) was read as HSF1 activator inactive.
For Cc1nn(Cc2ccccc2)c(N)c1C#N the results were HSF1 activator inactive, TNF death inh 54, Hsp70 act inactive and L929 necroptosis inactive.
`CCCCCn1c(Sc2nc3ccccc3s2)nc2c1c(=O)[nH]c(=O)n2C` gave HSF1 activator 58, TNF death inh inactive, Hsp70 act inactive and L929 necroptosis inactive.
CC(C)CC1Nc2ccc(C(=O)NCCCN3CCCCC3C)cc2NC1=O (centres undefined) was read as HSF1 activator inactive.
`Clc1ccc(-c2nc3ccccn3c2CN2CCCCC2)cc1` gave HSF1 activator 51.8, TNF death inh inactive, Hsp70 act inactive and L929 necroptosis inactive.
For Cc1ccccc1-c1noc(-c2ccccc2F)n1 the results were HSF1 activator 54.1, TNF death inh inactive, Hsp70 act inactive and L929 necroptosis inactive.
Screening N=C1C(c2nc3ccccc3s2)=C(O)CN1C1CCCCC1 returned HSF1 activator 54, TNF death inh inactive, Hsp70 act inactive and L929 necroptosis inactive.
O=C(NCCOC(=O)c1ccc(Cl)cc1)c1cccnc1 was read as HSF1 activator inactive, TNF death inh inactive, Hsp70 act inactive and L929 necroptosis inactive.
`Nc1ccc(Nc2ccccc2N)cc1` gave HSF1 activator inactive, TNF death inh inactive, Hsp70 act inactive and L929 necroptosis inactive.
For CCOCCCn1c(SCc2nc3ccccc3s2)nc2ccccc2c1=O the results were HSF1 activator inactive, TNF death inh inactive, Hsp70 act inactive and L929 necroptosis inactive.
`O=C(Nc1ccccc1C(=O)OCC(=O)c1c[nH]c2ccccc12)c1ccco1` gave HSF1 activator 104.9, TNF death inh inactive, Hsp70 act inactive and L929 necroptosis inactive.
COCCn1c(=NC(=O)CSCC(=O)N2CCOCC2)sc2cc(C)ccc21 was read as HSF1 activator inactive.
`CN1CCN(C(=O)C(N)Cc2ccccc2)CC1` (centres undefined) gave HSF1 activator inactive, TNF death inh inactive, Hsp70 act inactive and L929 necroptosis inactive.
Screening CC(C)n1c(/C=C/c2ccccc2)nc2ccccc21 returned HSF1 activator 107, TNF death inh inactive, Hsp70 act inactive and L929 necroptosis inactive.
Cc1cccc(NC(=O)/C(C#N)=C/c2cn(CC(=O)NCc3ccco3)c3ccccc23)c1C was read as HSF1 activator 60.9, TNF death inh inactive, Hsp70 act inactive and L929 necroptosis inactive.

Screening data (PubChem)
